For some assays here: Potency and affinity values are given separately.
Experiments:
Design in all cases: scale not given: direction of the effect not stated beside the values
[1] = target: Protein translocase subunit SecA (Escherichia coli (strain K12)) (UniProt P10408); assay: Assay to Identify E. coli SecA ATPase Inhibitors; assay type: functional; details: 30 µM
[2] = target: T1, Ubiquitin-activating enzyme e1, putative (Leishmania donovani (strain BPK282A1)) (UniProt E9BSI1); assay: Leishmania donovani Ubiquitin Activating Enzyme (LdE1); assay type: functional; details: 30 µM
T1 sequence (whole entry): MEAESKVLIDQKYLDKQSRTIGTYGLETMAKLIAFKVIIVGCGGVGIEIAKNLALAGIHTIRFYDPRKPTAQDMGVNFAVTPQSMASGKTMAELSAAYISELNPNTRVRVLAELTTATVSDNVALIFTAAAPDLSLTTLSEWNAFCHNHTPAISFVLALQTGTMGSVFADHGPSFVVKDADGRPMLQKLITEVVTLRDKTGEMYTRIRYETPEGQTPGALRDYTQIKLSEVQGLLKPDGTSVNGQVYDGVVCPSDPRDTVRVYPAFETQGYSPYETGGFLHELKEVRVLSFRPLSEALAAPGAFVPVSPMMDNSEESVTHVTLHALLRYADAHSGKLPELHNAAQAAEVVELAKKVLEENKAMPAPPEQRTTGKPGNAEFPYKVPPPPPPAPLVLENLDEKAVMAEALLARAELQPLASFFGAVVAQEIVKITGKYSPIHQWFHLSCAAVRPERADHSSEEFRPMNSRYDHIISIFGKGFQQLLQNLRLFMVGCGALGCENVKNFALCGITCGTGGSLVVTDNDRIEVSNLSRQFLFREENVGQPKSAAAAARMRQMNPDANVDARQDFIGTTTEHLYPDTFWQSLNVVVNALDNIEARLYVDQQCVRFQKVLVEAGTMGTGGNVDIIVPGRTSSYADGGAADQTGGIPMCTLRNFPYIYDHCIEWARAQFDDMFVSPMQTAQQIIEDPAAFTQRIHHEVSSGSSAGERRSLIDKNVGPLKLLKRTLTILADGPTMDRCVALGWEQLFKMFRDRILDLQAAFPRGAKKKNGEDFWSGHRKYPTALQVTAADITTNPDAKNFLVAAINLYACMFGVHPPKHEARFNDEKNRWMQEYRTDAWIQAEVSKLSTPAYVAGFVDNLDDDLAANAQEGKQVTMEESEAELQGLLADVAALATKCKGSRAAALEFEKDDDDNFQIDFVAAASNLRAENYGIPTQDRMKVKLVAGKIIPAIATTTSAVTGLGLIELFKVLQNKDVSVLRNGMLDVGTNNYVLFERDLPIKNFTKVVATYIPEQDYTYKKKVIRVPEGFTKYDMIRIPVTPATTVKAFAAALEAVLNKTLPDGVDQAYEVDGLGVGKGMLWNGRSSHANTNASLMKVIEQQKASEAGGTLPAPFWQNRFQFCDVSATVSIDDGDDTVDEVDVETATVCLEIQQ

[3] = target: AMP-activated protein kinase, AMPK (Homo sapiens) (UniProt P54646+O43741+P54619+Q9UGJ0+Q9Y478+Q13131+Q9UGI9); assay: AMP-dependent Kinase enzyme assay. An in vitro enzyme assay that detects ADP turnover that is directly proportional to AMPK activity. This uses naive AMPK that is activated during the assay with MK-8722; assay type: functional; details: 30 µM
[4] = target: Sialic acid-binding Ig-like lectin 9 (Homo sapiens) (UniProt Q9Y336); assay: Hs-Siglec9 ALPHAscreen SOP 20170721; details: 10 µM
[5] = test system: Trypanosoma cruzi; assay: Trypanosoma cruzi phosphomannomutase and mannose-1-phosphate guanylyltransferase assay; assay type: functional; details: 10 µM
[6] = target: T2, Arginase-2, mitochondrial (Homo sapiens) (UniProt P78540); assay: in vitro enzyme assay to detect the production of urea directly proportional to the activity of Arginase II; assay type: functional; details: 33.3 µM; note: in the data most compounds retested in dose-response had high values
T2 sequence (whole entry): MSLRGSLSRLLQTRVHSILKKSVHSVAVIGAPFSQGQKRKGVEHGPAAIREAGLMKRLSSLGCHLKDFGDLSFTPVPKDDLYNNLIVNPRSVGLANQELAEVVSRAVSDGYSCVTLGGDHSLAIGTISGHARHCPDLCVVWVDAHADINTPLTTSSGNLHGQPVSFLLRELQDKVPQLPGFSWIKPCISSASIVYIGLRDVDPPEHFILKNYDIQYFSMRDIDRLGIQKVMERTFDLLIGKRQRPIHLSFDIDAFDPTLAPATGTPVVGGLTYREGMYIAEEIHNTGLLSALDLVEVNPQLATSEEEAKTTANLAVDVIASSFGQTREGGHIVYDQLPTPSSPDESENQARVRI

[7] = target: T3, Proteasome subunit beta (Trypanosoma cruzi) (UniProt O96673); assay: Trypanosoma cruzi proteasome chymotrypsin-like activity (TcProtChymo) assay.; note: in the data most compounds retested in dose-response had high values; assay type: functional; details: 9.37 µM
T3 sequence (whole entry): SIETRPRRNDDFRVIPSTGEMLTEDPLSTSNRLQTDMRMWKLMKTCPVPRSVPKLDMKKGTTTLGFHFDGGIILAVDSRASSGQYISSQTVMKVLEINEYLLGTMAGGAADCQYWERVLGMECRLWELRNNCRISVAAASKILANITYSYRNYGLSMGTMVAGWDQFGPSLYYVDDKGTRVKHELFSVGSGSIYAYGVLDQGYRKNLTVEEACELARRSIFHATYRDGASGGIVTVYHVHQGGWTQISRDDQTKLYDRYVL

[8] = species on record: Homo sapiens; assay: To identify inhibition of the IFN signalling (Jak-Stat) pathway via expression of an eGFP reporter gene under the control of an IFN-stimulated response element (ISRE) containing MxA promoter.; assay type: functional; details: 30 µM
[9] = target: T4, Tyrosyl-tRNA synthetase, putative (Trypanosoma cruzi (strain CL Brener)) (UniProt Q4DSP6); assay: Trypanosoma cruzi tyrosyl tRNA synthetase (TcYRS) _High Tyrosine SOP; assay type: functional; details: 30 µM; note: in the data most compounds retested in dose-response had high values
T4 sequence (whole entry): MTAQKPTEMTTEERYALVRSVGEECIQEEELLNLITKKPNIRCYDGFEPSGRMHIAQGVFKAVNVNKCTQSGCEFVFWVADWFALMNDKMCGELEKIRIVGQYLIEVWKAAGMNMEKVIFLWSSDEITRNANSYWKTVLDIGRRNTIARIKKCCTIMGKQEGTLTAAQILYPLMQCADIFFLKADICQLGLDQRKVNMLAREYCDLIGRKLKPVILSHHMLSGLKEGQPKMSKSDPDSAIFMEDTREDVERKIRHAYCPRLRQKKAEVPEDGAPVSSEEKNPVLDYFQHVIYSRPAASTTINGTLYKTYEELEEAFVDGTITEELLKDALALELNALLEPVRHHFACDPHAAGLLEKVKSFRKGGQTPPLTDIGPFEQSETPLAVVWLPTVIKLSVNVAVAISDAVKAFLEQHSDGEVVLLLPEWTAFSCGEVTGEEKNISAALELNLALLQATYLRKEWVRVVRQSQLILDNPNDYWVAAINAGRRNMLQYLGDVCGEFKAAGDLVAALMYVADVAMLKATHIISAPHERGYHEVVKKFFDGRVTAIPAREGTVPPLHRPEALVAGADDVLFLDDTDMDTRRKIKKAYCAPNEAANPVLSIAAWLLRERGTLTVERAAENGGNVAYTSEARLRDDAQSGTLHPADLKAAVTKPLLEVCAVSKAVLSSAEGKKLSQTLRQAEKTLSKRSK

[10] = target: T4, Tyrosyl-tRNA synthetase, putative (Trypanosoma cruzi (strain CL Brener)); assay: Trypanosoma cruzi tyrosyl tRNA synthetase (TcYRS) SOP; assay type: functional; details: 30 µM
[11] = target: Chromo domain-containing protein 1 (Saccharomyces cerevisiae (strain ATCC 204508 / S288c) (Baker's yeast)) (UniProt P32657); assay: ScCHD-1 Enzyme Inhibition Assay; assay type: functional; details: 30 µM; note: in the data most compounds retested in dose-response had high values
Chromo domain-containing protein 1 (Saccharomyces cerevisiae (strain ATCC 204508 / S288c) (Baker's yeast)), sequence (P32657 whole entry, the tested form may be a part): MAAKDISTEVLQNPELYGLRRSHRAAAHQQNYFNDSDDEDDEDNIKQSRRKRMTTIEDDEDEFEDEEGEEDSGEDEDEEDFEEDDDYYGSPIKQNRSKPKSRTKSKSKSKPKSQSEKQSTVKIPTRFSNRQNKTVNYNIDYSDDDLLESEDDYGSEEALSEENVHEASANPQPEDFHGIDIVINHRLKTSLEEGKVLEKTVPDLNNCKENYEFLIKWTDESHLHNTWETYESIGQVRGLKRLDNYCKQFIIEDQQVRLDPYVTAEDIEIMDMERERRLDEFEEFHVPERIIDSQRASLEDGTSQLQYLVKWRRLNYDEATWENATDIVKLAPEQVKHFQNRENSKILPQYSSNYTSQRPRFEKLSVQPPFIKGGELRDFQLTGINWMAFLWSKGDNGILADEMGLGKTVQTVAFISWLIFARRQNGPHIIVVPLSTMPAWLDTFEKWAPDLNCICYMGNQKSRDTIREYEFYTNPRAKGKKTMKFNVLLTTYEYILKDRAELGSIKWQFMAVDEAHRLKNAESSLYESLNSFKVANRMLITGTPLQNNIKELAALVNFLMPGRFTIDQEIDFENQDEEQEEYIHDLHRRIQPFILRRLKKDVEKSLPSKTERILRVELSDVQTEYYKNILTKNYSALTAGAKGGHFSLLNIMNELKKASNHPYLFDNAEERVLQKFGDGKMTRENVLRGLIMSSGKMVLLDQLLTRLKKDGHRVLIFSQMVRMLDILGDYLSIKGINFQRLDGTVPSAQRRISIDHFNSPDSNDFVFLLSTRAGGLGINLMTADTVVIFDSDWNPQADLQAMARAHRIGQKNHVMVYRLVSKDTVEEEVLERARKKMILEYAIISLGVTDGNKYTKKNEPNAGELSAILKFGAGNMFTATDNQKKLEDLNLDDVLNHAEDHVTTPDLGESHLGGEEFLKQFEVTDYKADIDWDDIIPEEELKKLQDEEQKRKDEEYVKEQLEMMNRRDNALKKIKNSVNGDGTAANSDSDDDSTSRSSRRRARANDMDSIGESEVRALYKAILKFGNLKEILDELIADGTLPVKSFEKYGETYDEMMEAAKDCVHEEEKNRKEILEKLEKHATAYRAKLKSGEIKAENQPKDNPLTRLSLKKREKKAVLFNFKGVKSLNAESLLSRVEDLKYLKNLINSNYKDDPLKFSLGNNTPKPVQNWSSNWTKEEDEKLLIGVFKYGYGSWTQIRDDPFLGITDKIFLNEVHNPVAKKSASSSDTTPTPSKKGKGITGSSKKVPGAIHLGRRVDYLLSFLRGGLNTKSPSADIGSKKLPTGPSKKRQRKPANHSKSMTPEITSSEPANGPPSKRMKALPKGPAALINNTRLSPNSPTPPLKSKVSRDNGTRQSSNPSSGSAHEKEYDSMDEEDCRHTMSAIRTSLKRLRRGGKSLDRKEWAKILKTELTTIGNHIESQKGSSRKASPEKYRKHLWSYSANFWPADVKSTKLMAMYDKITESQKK

Protein translocase subunit SecA (Escherichia coli (strain K12)), sequence (P10408 whole entry): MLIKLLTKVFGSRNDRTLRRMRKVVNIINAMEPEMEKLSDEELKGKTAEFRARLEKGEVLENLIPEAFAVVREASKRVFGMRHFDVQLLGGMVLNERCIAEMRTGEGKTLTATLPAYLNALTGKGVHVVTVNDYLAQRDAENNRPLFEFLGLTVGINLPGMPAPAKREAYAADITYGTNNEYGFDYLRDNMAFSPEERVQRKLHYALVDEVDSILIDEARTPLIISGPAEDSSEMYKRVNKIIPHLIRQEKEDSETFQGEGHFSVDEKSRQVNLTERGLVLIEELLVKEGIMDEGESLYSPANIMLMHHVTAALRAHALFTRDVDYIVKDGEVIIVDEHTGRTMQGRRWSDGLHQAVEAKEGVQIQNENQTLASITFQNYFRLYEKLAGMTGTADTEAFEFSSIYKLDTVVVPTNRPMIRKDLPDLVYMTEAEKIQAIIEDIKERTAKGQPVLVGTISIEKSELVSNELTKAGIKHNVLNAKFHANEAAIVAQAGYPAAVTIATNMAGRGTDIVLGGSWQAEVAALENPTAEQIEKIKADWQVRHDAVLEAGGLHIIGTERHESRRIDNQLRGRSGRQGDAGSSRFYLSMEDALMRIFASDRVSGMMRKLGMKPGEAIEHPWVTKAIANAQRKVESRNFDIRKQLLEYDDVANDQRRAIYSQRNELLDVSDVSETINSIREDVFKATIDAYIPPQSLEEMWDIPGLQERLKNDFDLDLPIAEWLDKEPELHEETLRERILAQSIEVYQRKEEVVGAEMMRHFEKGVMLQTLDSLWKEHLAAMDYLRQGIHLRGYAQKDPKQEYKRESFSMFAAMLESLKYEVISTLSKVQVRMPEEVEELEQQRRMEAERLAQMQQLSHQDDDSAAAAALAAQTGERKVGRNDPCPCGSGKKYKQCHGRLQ
Sialic acid-binding Ig-like lectin 9 (Homo sapiens), sequence (Q9Y336 whole entry): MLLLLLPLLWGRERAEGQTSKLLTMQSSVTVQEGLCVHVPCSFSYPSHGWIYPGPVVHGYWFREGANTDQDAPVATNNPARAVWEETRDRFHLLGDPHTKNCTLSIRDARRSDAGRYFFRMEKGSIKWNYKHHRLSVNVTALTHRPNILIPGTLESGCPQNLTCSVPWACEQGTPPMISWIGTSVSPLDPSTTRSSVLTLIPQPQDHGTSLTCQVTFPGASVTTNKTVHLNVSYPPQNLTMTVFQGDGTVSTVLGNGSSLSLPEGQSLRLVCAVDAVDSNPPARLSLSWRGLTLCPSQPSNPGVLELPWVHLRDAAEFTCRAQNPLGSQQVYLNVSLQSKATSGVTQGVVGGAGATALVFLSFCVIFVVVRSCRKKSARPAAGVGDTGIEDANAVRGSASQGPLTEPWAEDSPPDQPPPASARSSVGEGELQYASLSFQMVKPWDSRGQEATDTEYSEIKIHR

Structure (SMILES)	Percent Effect [1]	Percent Effect [2]	Percent Effect [3]	Percent Effect [4]	Percent Effect [5]	Percent Effect [6]	Percent Effect [7]	Percent Effect [8]	Percent Effect [9]	Percent Effect [10]	Percent Effect [11]
c1csc(-c2nc(CN3CCOC(Cn4cncn4)C3)cs2)c1 (configuration not stated)	-4.12%	7.89%	-2.14%	1.07%	-3.83%	0%	15.5%	-10.6%	4.43%	6.17%	-6.35%
Cc1csc(C2CCCCN2C(=O)CN(C)C2CC2)n1 (configuration not stated)	1.03%	-13.9%	0.541%	-1.97%	2.56%	-2.37%	8.75%	-15.9%	1.04%	5.06%	9.83%
CC1(C(=O)N2CCOCC2)CN(Cc2ccccc2F)CCO1 (configuration not stated)	-2.69%	8%	12%	4.39%	-4.13%	0.699%	-1.15%	17%	3.19%	8.97%	-1.88%
Cn1ccnc1CN1CCC2(CC1)CC(Oc1cccnc1)C2	-2.04%	8%	4.85%	10.2%	-1.35%	-23.8%	1.88%	6.63%	10.4%	22.5%	-6.08%
Cc1cccnc1CN1CCC(c2nnc(Cn3cccn3)n2C)CC1	-4.04%	1.39%	0.385%	-7.79%	-3.98%	2.21%	8.95%	-6.28%	3.16%	10.3%	-2.58%
Cc1nn(C)c(N2CCOCC2)c1CNCc1nccs1	-3.96%	7.89%	-1.27%	5.34%	9.4%	4.21%	9.86%	3.23%	3.43%	17.1%	-6.95%
CN(Cc1cnn(C)c1)C(=O)NC1CCS(=O)(=O)C1 (configuration not stated)	0.0061%	4.17%	-12.4%	-0.91%	5.15%	-0.442%	20.5%	6.03%	4.21%	7.69%	-2.71%
CCN1CC(C(=O)N(C)Cc2ccon2)CC1=O (configuration not stated)	-8.65%	0%	-1.95%	-7.7%	-2.44%	-2.73%	7.47%	13.7%	-1.07%	-1.24%	-3.83%
COc1ccccc1OCc1cc(C(=O)N2CC=CC2C(C)C)n[nH]1 (configuration not stated)	0.254%	1.39%	-2.81%	9.42%	2.82%	8.83%	11.9%	-13.9%	5.26%	7.69%	-2.27%
CCc1nc(CN(C)C2CCN(Cc3ccc(C#N)cc3F)C2)no1 (configuration not stated)	-6.15%	10.8%	-3.61%	-0.906%	-6.7%	-6.01%	12.6%	20.8%	7.39%	1.24%	-7.82%
CCN1CCCC1CN(CCN(C)C)S(=O)(=O)c1cccc(C#N)c1 (configuration not stated)	-5.4%	13.7%	3.08%	5.43%	6.27%	4.09%	8.16%	0.578%	4.3%	10%	-4.67%
O=C(c1cc(Cl)cc(Cl)c1)N1CCN(c2nccs2)CC1	-2.62%	13.7%	5.26%	6.34%	0.588%	10.4%	19.2%	0.362%	4.3%	20%	-10.5%
O=S(=O)(CCN1CCOC(Cn2cccn2)C1)C(F)(F)F (configuration not stated)	-0.0845%	24.1%	13.4%	-1.22%	2.97%	-1.5%	18.4%	30.2%	8.33%	12.7%	61.7%
COc1ccccc1OCC(=O)Nc1ncccc1OC(F)F	-3.34%	1.39%	-0.812%	-4.65%	-7.48%	4.86%	13.2%	-3.02%	1.05%	-5.13%	-3.95%
Cc1nc(Nc2nnc(C)s2)cc(C2CCCN2C)n1 (configuration not stated)	-1.27%	16%	3.75%	-11.6%	-2.95%	-4.43%	15.1%	29.1%	2.13%	3.85%	-6.23%
CC(C)CCc1noc(CN2CCCN(C(=O)c3ccco3)CC2)n1	-5.45%	-8.22%	-0.00644%	4.33%	2.38%	-11.2%	3.68%	7.02%	3.12%	3.7%	-3.57%
Cc1nc(CN2CCC(C(=O)O)(n3ccc(-c4ccco4)n3)CC2)co1	-6.11%	8.22%	-0.438%	4.25%	0%	-0.399%	12.9%	23.4%	1.04%	3.7%	-0.0478%
CS(=O)(=O)N1CCOCC2(CN(Cc3ccsc3)CCO2)C1 (configuration not stated)	-4.51%	5.48%	-1.43%	5.15%	7.14%	-4.39%	8.82%	10.5%	5.21%	6.17%	-0.73%
CS(=O)(=O)NCC1CCCN(Cc2ccc(F)c3cccnc23)C1 (configuration not stated)	-1.47%	2.6%	-1.1%	10.8%	-2.06%	-4.14%	18.5%	16.9%	5.38%	13.6%	3.65%
COc1cc(C)nc(N2CCN(C(=O)CCn3cc(C)cn3)CC2)n1	-1.32%	10.1%	1.67%	2.37%	-6.52%	4.94%	-6.47%	11%	-6.4%	11.4%	-2.89%
Cn1cnnc1C1CCCN(C(=O)NCc2ccc3c(c2)OCO3)C1 (configuration not stated)	-5.4%	-10.4%	-2.19%	-7.32%	3.43%	-12.8%	11.2%	-5.11%	9.52%	23.5%	-12.6%
Cc1nn(CC(C)C)c(N(C)C)c1CNCc1cccnc1N(C)C	-4.49%	5.41%	-8.59%	3.17%	-9.34%	-6.41%	7.75%	6.14%	1.48%	3.7%	-5.66%

Reference: ChEMBL document CHEMBL3988442, “University of Dundee, Small-Polar-MMV Screening Library” (2021)
